KCNQ2 pot: potentiators of rat KCNQ2 potassium channel. B-score at 10 µM. hit rate 0.54% among 310,000. CHO-K1 KCNQ2, FluxOR thallium flux fluorescence; active compounds read high. AID 2239, 2010. Potassium voltage-gated channel subfamily KQT member 2 (Rattus norvegicus), O88943;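 active = fluorescence ratio B-score at least 3 SD of library B-scores, with initial fluorescence B-score within 3 of them, cut at about 5.3 in these data; same plate scores as AID 2156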;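 also: B-score of peak minus minimum over baseline fluorescence ratio after K+ and Tl+ stimulus; positive B-score means potentiation of KCNQ2 with more thallium influx and brighter signal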
Target sequence (O88943 whole entry, looked up): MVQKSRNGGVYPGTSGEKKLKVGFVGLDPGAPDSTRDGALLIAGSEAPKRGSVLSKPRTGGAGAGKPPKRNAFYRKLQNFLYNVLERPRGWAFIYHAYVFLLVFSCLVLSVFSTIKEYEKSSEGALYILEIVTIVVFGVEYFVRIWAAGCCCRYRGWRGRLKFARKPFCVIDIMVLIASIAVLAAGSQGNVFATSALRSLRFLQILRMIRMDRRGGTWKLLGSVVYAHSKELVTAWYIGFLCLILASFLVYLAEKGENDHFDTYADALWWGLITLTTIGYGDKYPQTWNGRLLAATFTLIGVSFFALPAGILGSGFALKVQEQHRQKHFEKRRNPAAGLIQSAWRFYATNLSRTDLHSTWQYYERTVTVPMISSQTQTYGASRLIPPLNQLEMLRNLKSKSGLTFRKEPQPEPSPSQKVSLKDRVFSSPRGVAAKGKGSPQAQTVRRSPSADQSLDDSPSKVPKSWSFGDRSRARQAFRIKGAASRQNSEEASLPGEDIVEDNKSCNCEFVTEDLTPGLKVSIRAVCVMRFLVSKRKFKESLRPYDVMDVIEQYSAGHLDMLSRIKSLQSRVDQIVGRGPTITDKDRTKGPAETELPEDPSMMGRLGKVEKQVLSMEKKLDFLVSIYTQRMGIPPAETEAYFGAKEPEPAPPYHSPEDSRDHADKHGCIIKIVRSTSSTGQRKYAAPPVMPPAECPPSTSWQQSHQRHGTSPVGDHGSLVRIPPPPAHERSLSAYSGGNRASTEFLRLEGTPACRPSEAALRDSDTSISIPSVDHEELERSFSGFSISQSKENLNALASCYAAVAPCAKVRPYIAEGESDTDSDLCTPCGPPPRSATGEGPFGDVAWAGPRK
KCNQ2 block: rat KCNQ2 potassium channel inhibitors, primary screen, cell-based, CHO-K1, FluxOR thallium flux, B-score. AID 2156, 2009. 20 min; active compounds read low. hit rate 1.1% among 310,000. B-score at 10 µM. Potassium voltage-gated channel subfamily KQT member 2 (Rattus norvegicus), O88943;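 active = fluorescence ratio B-score at most minus 3 library SDs, with starting brightness B-score within 2 library SDs, cut at about -5.5 in these data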
KCNQ2 inh conf: rat KCNQ2 potassium channel inhibitors, confirmation, cell-based, thallium flux. KCNQ2-expressing cells, inhibition; active compounds read low. shares compounds with KCNQ2 block. activity change, negative = inhibition, % at 10 µM. hit rate 57% among 1,000;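 also: 0% = vehicle wells and values are ratio percent relative to vehicle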
KCNQ1 spec: human KCNQ1 channel inhibition, counter-screen for KCNQ2 inhibitor project, cell-based, FluxOR thallium flux; AID 493026, 2011; activity change, negative = inhibition, % at 10 µM; KCNQ1-expressing cells, FluxOR thallium flux fluorescence; active compounds read low; hit rate 15% among 1,000; shares compounds with KCNQ2 block;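 active = activity change at least 3 SD of negative controls below their mean in both duplicate wells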;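 also: CHO cells stably transfected with KCNQ1 and depolarized by potassium stimulus; peak minus minimum fluorescence over baseline after thallium addition; 0% = vehicle negative control and -100% = blank without thallium stimulus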
CHO Tl ctr: thallium flux change in parental CHO cells, counter-screen for KCNQ2 inhibitor project; shares compounds with KCNQ2 block; active compounds read low; activity change, % at 10 µM; hit rate 14% among 1,000; AID 493029, 2011;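 also: 0% = vehicle negative controls with stimulus buffer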
KCNQ2 patch conf: rat KCNQ2 channel inhibitors, confirmation, cell-based, automated patch clamp, single concentration. calls only at 10 µM. shares compounds with KCNQ2 block. hit rate 49% among 550. KCNQ2-expressing cells, automated patch clamp current
* marks the source's active call; other numbers are inactive results. Rows were chosen to be rich in hits. Some 1.6% of all compounds tested hit in one or more screens of this group. Unless noted, no rule for the calls is given here.

CCOc1ccc(NC(=O)CSc2ccc3nnc(-c4ccccn4)n3n2)cc1 was read as KCNQ2 block inactive.
Screening Cc1ccc2nc(-c3ccccc3)cc(C(=O)N3CCc4ccccc4C3)c2c1 returned KCNQ2 pot -8.3, KCNQ2 block -8.3*, KCNQ2 inh conf inactive, KCNQ1 spec inactive and CHO Tl ctr inactive.
CC(C)c1nc(N2CCN(C(=O)c3ccco3)CC2)c2c3c(sc2n1)CCCC3 was read as KCNQ2 pot -8.7, KCNQ2 block -8.7*, KCNQ2 inh conf inactive, KCNQ1 spec inactive and CHO Tl ctr inactive.
Screening CN(c1ccccc1)S(=O)(=O)c1cccc(NC(=O)c2ccc3ncsc3c2)c1 returned KCNQ2 pot -7.4, KCNQ2 block -7.4*, KCNQ2 inh conf inactive, KCNQ1 spec inactive and CHO Tl ctr inactive.
`CN(C)c1ccc(/C=N/NC(=O)CN2CCCCC2)cc1Br` gave KCNQ2 block inactive.
`C/C(=N\NC(N)=S)c1ccccc1` gave KCNQ2 block inactive.
Screening CC(Cc1ccccc1)N1C(=O)c2cccc([N+](=O)[O-])c2C1=O (configuration not stated) returned KCNQ2 block inactive.
`CN(CC(=O)Nc1ccccc1Sc1ccccc1)C1CCCCC1` gave KCNQ2 pot -6.7, KCNQ2 block -6.7*, KCNQ2 inh conf -37%*, KCNQ1 spec -35%*, CHO Tl ctr -27%* and KCNQ2 patch conf inactive.
Screening C=CCn1c(SCC(=O)Nc2ccccc2)nc2scc(-c3cccs3)c2c1=O returned KCNQ2 block inactive.
Screening O=C(c1ccc(F)cc1)C1CCN(Cc2ccc(F)cc2)CC1 returned KCNQ2 block inactive.
`CCn1c(C)c(C)c2cc(C(=O)N3CCN(c4ccccc4)CC3)ccc21` gave KCNQ2 pot -6.9, KCNQ2 block -6.9*, KCNQ2 inh conf inactive, KCNQ1 spec inactive and CHO Tl ctr inactive.
For O=C(Nc1ccnn1C1CCN(C(=O)c2cnsn2)CC1)c1cccc(F)c1 the results were KCNQ2 pot 1 and KCNQ2 block inactive.
`CCCN1CCN(CC(O)COC(c2ccc(OC)cc2)c2ccc(OC)cc2)CC1` (configuration not stated) gave KCNQ2 pot 0.01 and KCNQ2 block inactive.
COc1cccc(C(=O)Nc2cccc(C(=O)NCC(C)C)c2)c1 was read as KCNQ2 pot -6.7, KCNQ2 block -6.7*, KCNQ2 inh conf inactive, KCNQ1 spec inactive and CHO Tl ctr inactive.
`COc1ccccc1OCC(=O)NCCSCc1ccc(Cl)cc1` gave KCNQ2 pot -5.6 and KCNQ2 block -5.6*.
`O=C(c1cccc(COc2ccc(Cl)cc2Cl)c1)N1CCN(c2ccccn2)CC1` gave KCNQ2 block inactive.
For Cc1ccc(Sc2ccc(NC(=O)c3ccc(S(C)(=O)=O)cc3Cl)cc2)cc1 the results were KCNQ2 pot -8.8, KCNQ2 block -8.8*, KCNQ2 inh conf inactive, KCNQ1 spec inactive and CHO Tl ctr inactive.
CCOCCCNC(=O)c1ccc2c(c1)OCO2 was read as KCNQ2 block inactive.
Screening Cc1ccc(NC(=O)NNC(=O)COc2ccc(Cl)cc2)cc1 returned KCNQ2 pot 0.66 and KCNQ2 block inactive.
Cc1ccc(S(=O)(=O)Cc2ccc(C(=O)N3CCN(c4cc(C)ccc4C)CC3)o2)cc1 was read as KCNQ2 pot 0.55 and KCNQ2 block inactive.
